In PubChem BioAssay AID2108 (National Center for Advancing Translational Sciences (NCATS), 2009):
Results filed as inconclusive are left out. The source made the active and inactive calls. Calls follow the shape of the dose curve; as a rule, active = well fitted curve in the direction sought with a large enough effect; inconclusive = small, poorly fitted or top-dose-only effect, or effect the other way, or another doubt; inactive = no such curve, though single readings can be large or run the other way.

These compounds were tested against Alpha-galactosidase A (Homo sapiens) (UniProt P06280) (assay: Confirmation of Inhibitors of Human alpha-Galactosidase Using Spleen Homogenate). Details: alpha-galactosidase enzyme activity; series mostly up to 56.2 µM.
Sequence of Alpha-galactosidase A (Homo sapiens) (P06280 32-429 limits assumed): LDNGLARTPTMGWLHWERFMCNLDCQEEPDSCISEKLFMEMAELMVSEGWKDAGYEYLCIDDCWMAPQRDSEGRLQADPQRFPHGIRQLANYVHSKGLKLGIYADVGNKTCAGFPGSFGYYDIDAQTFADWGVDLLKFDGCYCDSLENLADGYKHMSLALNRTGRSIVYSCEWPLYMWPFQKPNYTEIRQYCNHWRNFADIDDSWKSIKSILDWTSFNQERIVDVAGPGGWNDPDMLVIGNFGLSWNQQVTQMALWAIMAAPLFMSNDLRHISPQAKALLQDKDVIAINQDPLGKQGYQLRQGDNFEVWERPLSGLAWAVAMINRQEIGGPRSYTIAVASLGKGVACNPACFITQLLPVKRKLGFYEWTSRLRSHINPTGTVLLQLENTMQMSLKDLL
In short: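 AC50 values come from Hill-equation fits of normalised 4-methylumbelliferone fluorescence (365/440 nm, read after NaOH/glycine stop). Enzyme source: spleen homogenate; substrate 1 mM final; pH 5.0 citrate buffer; 40 min at 37C; compound titration 0.5 nM–58 uM.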
With `CCN1CCc2nc(NC(=O)CC(c3ccccc3)c3ccccc3)sc2C1` the outcome was “inactive”. In the case of `Cc1c(C(=O)NCc2ccccc2F)oc2ccccc12`, the outcome is reported as “inactive”. With `COc1cccc2cc(-c3nc4c(s3)CCc3ccccc3-4)c(=O)oc12` the outcome was “inactive”. With `CC1OC(OC2C(CO)OC(OC3C(CO)OC(O)C(O)C3O)C(O)C2O)C(O)C(O)C1NC1C=C(CO)C(O)C(O)C1O` (configuration not stated) the outcome was “inactive”. In the case of `CCOC(=O)Cc1csc(NC(=O)NC2(C(F)(F)F)Oc3cc(Cl)c(Cl)cc3O2)n1`, the outcome is reported as “inactive”. With `COc1ccc2nc3c(cc2c1)Cn1c-3nc2ccccc2c1=O` the outcome was “inactive”. With `COC(=O)c1ccc(CSc2cc(C)c3cccc(C)c3n2)o1` the outcome was “inactive”. For `O=S(=O)(c1ccccc1Cl)N1CCOCC1`, the outcome was “inactive”. In the case of `CCC1OC23CCCCC2C(C#N)(C(=N)O3)C1(C#N)C#N` (configuration not stated), the outcome is reported as “inactive”. In the case of `CCCCCCc1cc2cc(C(=O)NC)c(=N)oc2cc1O`, the outcome is reported as “inactive”. For `Cc1cccc(S(=O)(=O)c2c(N)n(-c3ccccc3)c3nc4ccccc4nc23)c1`, the outcome was “inactive”. With `O=C(CSc1n[nH]c(-c2ccccc2)n1)c1ccc(O)c(O)c1` the outcome was “inactive”. `CC(C)Cn1c(SCC(=O)N2CCCCC2)nc2ccccc2c1=O` was tested, and the outcome was “inactive”. In the case of `O=C(NCC1CCOCC1)c1ccc2nc(Cc3cccc(Cl)c3)oc2c1`, the outcome is reported as “inactive”. For `N#Cc1ccc(S(=O)(=O)N2CCOCC2)cc1`, the outcome was “inactive”. For `Cc1ccc2c(c1)c1ncnc(N3CCC4(CC3)OCCO4)c1n2C`, the outcome was “inactive”. In the case of `Cc1ccc(S(=O)(=O)N(C)C)cc1NC(=O)COC(=O)Cc1ccc(Br)cc1`, the outcome is reported as “inactive”. In the case of `OC[C@H]1NC[C@@H](O)[C@@H](O)[C@@H]1O`, the outcome is reported as “inactive”. In the case of `NN=C1c2cc(S(=O)(=O)NCCO)ccc2-c2ccc(S(=O)(=O)NCCO)cc21`, the outcome is reported as “inactive”. With `CCCC1(C)Nc2ccccc2-c2nc3ccccc3n21` (configuration not stated) the outcome was “inactive”. For `COc1ccc2cc(C#N)c(=O)oc2c1`, the outcome was “inactive”. For `O=C(Cn1c(=O)[nH]n(-c2ccccc2)c1=O)N1CCCc2ccccc21`, the outcome was “inactive”. With `O=S(=O)(c1ccc(O)cc1)N1CCOCC1` the outcome was “inactive”. With `O=c1oc2ccc3ccccc3c2cc1-c1nc2c(s1)CCc1ccccc1-2` the outcome was “inactive”. With `CCOC(=O)CCc1cccc2c1CCC2=O` the outcome was “inactive”. `O=C(c1cccc2ccccc12)N1CCN(S(=O)(=O)c2ccccc2)CC1` was tested, and the outcome was “inactive”. For `NC(=O)NN=C1c2cc(S(=O)(=O)N3CCOCC3)ccc2-c2ccc(S(=O)(=O)N3CCOCC3)cc21`, the outcome was “inactive”. With `CC(C)(C)OC(=O)NCCCC[C@H](NC(=O)c1nc[nH]c1C(=O)NCc1ccccc1)C(=O)OC(C)(C)C` the outcome was “inactive”. `CCc1sc(-c2cc3ccc(O)cc3oc2=O)nc1-c1ccccc1` was tested, and the outcome was “inactive”. `O=C(Nc1nnc(-c2cccc(F)c2)s1)Nc1ccccc1F` was tested, and the outcome was “inactive”. With `COc1ccccc1CNc1ccc(N2CCOCC2)c(C(=O)O)c1` the outcome was “inactive”. `CCOc1cc(CNc2ccc(O)cc2)cc(Cl)c1OCc1ccccc1` was tested, and the outcome was “inactive”. With `COc1cc(/C=N/Nc2ccc(Cl)c(C(=O)O)c2)ccc1OC(=O)c1ccccc1F` the outcome was “inactive”. With `COc1ccc(/C=C(/NC(=O)c2ccccc2)C(=O)NC(Cc2c[nH]c3ccccc23)C(=O)O)cc1` (configuration not stated) the outcome was “inactive”. With `Cc1nnc(SCC(=O)Nc2ccc3c(c2)COC3=O)n1-c1ccccc1` the outcome was “inactive”. `COc1cc(C2C(C(=O)c3ccco3)=C(O)C(=O)N2CC2CCCO2)ccc1O` (configuration not stated) was tested, and the outcome was “inactive”. `CCOC(=O)c1ccc(NC(=O)c2ccccc2)cc1` was tested, and the outcome was “inactive”.
